Hit rate of the full screen: of about 65,000 compounds, about 360 (0.55%) were called active.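 How the source made its calls: active means inhibition above the mean inhibition of all tested compounds plus 3 SD (cut at about 48% in these data); inactive means the rest.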 Shown is part of a subset that was picked to be rich in actives.

Inhibition data for 93 compounds are collected here from PubChem BioAssay AID525 (The Scripps Research Institute Molecular Screening Center, 2006).

This assay deals with Steroidogenic factor 1 (Homo sapiens) (UniProt Q13285). The assay can be described thus: inhibitors of human SF-1, primary screen, cell-based, CHO-K1, Gal4-SF-1 LBD, luciferase luminescence (AID 525).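 Further: 0% = SF-1 transfected cells with DMSO and 100% = mock-transfected cells lacking SF-1.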 The settings on record: CHO-K1 Gal4-SF-1 LBD luciferase reporter; at 10 µM; active compounds read high. In general terms: Reporter assays use an easily measured gene product as a stand-in for the process of interest.
Steroidogenic factor 1 (Homo sapiens), sequence (Q13285 whole entry, looked up, the tested form may be a part): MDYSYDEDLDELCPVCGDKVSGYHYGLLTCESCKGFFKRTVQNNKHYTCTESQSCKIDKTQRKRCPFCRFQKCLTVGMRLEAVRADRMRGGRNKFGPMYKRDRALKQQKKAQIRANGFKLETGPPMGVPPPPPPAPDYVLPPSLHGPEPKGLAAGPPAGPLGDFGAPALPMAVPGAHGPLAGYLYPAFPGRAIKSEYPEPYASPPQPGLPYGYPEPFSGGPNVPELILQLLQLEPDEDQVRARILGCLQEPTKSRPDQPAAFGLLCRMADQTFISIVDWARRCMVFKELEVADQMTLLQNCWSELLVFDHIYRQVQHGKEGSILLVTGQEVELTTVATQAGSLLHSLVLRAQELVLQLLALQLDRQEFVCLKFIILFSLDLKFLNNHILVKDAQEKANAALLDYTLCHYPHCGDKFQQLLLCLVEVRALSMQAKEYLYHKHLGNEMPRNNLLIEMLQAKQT
As for `CCOc1cccc(C(=O)Nc2cccnc2)c1`, the inhibition (in general, the drop in the measured response relative to a control, in per cent) is -6.7% (inactive). For `CN(c1ccc(C(=O)NCCC2=CCCCC2)cc1)S(C)(=O)=O` the value was -55.4% (inactive); for `Brc1cccc(-c2nnc3n2CCC3)c1`, 3.8% (inactive). For `CCC(=O)Nc1cccc(NC(=O)CSc2nnc(-c3ccc(NS(C)(=O)=O)cc3)n2C)c1` the value was -2.4% (inactive).

As to `O=C(NCCN1C(=O)C2C3C=CC(C3)C2C1=O)Nc1ccccn1` (stereo not drawn), the inhibition is -7.6% (inactive). With `CCCCOc1ccc(-c2nnc(-c3ccco3)o2)cc1`, the inhibition is -23.7% (inactive). Regarding `COC(=O)c1c(NC(=O)c2cccs2)sc2c1CCCC2`, the inhibition is -28.2% (inactive).

In the case of `CCOc1ccccc1NC(=O)CCc1ccc(C)o1`, the inhibition is 14.7% (inactive). With `CCOc1cc(C(=O)N2CCc3cc(OC)c(OC)cc3C2)ccc1OC(F)F`, the inhibition was 77.3% (active). `COC(=O)c1sc(NC(=O)c2ccc(OC)cc2OC)nc1C`: the inhibition is 57.8% (active). Take `Cc1cc2nc(-c3ccc(NC(=O)c4cccnc4)cc3)oc2cc1C`: the inhibition was -54.8% (inactive). On to `COc1ccccc1Oc1ccc(S(=O)(=O)Nc2cccnc2)cc1`, for which the inhibition was 13.8% (inactive).

Consider `O=C(Nn1cnc2ccccc2c1=O)c1ccc(F)cc1Cl`, for which the inhibition is -64.7% (inactive). As to `COc1ccc(OC)c(CNC(=O)C2CCCN(c3nc4ccccc4o3)C2)c1` (stereo not drawn), the inhibition is 9.1% (inactive). For `CCCC(CCC(=O)OC)(C(=O)OCC)c1csc(N)n1` (stereo not drawn) the value was -13.3% (inactive); for `CC(C)OCCCNc1ncnc2c1[nH]c1ccc(F)cc12`, 84.1% (active). Under `CCCOc1ccc(/C(O)=C2/C(=O)C(=O)N(CCN(C)C)C2c2ccc(OC)c(OC)c2)cc1` (stereo not drawn) stands -2.4% (inactive). For the compound `C=C(C)CSc1nc(N)c2c3c(sc2n1)CCC3`, the inhibition is -51.4% (inactive). Turning to `Nc1ncc(-c2cc3ccccc3oc2=O)s1`, the inhibition is -79.3% (inactive). As for `CC(C)(CNCC(O)c1ccccc1)N1CCOCC1` (stereo not drawn), the inhibition is -12.6% (inactive). Regarding `c1c2c(cc3sc(N4CCCCC4)nc13)OCCO2`, the inhibition was 71.4% (active). Take `CN(Cc1ccccc1)Cc1ccccc1F`: the inhibition is 9.2% (inactive). Consider `COC(=O)N1CN(C(=O)OC)CN(C(=O)OC)C1`, for which the inhibition is -1.7% (inactive). In the case of `CCOC(=O)Cc1csc(NC(=O)C(C)(C)C)n1`, the inhibition is -20.2% (inactive). `COc1cc2cc(CN(CCN3CCCC3)C(=O)Nc3ccccc3Cl)c(=O)[nH]c2cc1OC`: the inhibition was 8.5% (inactive). Take `CCn1c(CSc2nncn2-c2ccc(OC)cc2)nc2cc(S(=O)(=O)N(C)C)ccc21`: the inhibition was -10.1% (inactive). Take `CCCCCN(C(=O)NC(=O)Nc1ccccc1OC)S(C)(=O)=O`: the inhibition is -5.9% (inactive). In the case of `C[N+]1(CCNC(=O)/C=N/O)CCCCC1`, the inhibition is 3.2% (inactive).

With `Cc1cc(C)c(NC(=O)CS(=O)CC(=O)Nc2cccnc2)c(C)c1` (stereo not drawn), the inhibition was 2.2% (inactive). With `NC(=O)C1CC=CCC1C(=O)OCC(Cl)=C(Cl)Cl` (stereo not drawn), the inhibition was 38.2% (inactive). For the compound `CCC(=O)Nc1ccc2c(c1)nc(CCN1CCN(C)CC1)n2C`, the inhibition is 2.6% (inactive). On to `COc1ccc(NC(=O)Nc2cccc3cccnc23)cc1`, for which the inhibition is -65.5% (inactive). Turning to `CC1CSc2nnc(CCc3ccccc3)n21` (stereo not drawn), the inhibition is 3.6% (inactive). With `Cc1nnc(SCC(=O)NCc2cccs2)[nH]c1=O`, the inhibition is 13.6% (inactive). `COc1cc(C2C3C(=O)N(c4ccccc4)C(=O)C3ON2c2ccccc2)ccc1O` (stereo not drawn): the inhibition was -51.7% (inactive). Consider `Cc1ccc(-c2nnc(SC(C)C#N)n2N)cc1` (stereo not drawn), for which the inhibition is -9.5% (inactive).

Regarding `C=CCn1c(=O)c2ccccc2n2c(SCC(=O)N3CCCc4ccccc43)nnc12`, the inhibition was 8.4% (inactive). On to `CCn1c(CNc2ccc(OC)cc2)nnc1SCC(=O)c1ccc(OC)cc1`, for which the inhibition was 9.6% (inactive). `Cc1noc(/C=C/N(C)C)c1S(=O)(=O)N1CCCC(C(=O)NCc2ccco2)C1` (stereo not drawn): the inhibition was 15% (inactive).

As to `O=C(CN1C(=O)COc2ccccc21)Nc1ccc(F)cc1`, the inhibition is 8.5% (inactive). For `CCN(c1ccccc1)S(=O)(=O)c1ccc(N)cc1`, the inhibition was -8.5% (inactive).

Consider `COc1ccc(-n2ncc3c(N4CCc5ccccc54)ncnc32)cc1`, for which the inhibition is -59.8% (inactive). Regarding `CCOc1cccc(NC(=O)CC#N)c1`, the inhibition was -9.5% (inactive). Regarding `N#CCCN1CCN(S(=O)(=O)c2ccc(S(=O)(=O)N3CCCC3)cc2)CC1`, the inhibition was 18% (inactive). Regarding `COC(=O)c1ccc(NC(=O)c2ccco2)cc1`, the inhibition is -85.3% (inactive). In the case of `COc1ccccc1Nc1ncnc2c1oc1ccccc12`, the inhibition is -91.8% (inactive).

Consider `Cc1ccc(-n2c(SCC(=O)Nc3ccc4c(c3)OCO4)nnc2-c2ccoc2C)cc1`, for which the inhibition was 1% (inactive).

On to `CC1=C(C(=O)OCc2ccccc2)C(c2ccco2)n2ncnc2N1` (stereo not drawn), for which the inhibition was 14.7% (inactive).

Regarding `Cc1nnc(SCC(=O)N(C(C)C)C(C)C)nc1C`, the inhibition was 3.3% (inactive). For the compound `Cc1ccsc1C(=O)OCC(=O)c1cc(C)n(CC2CCCO2)c1C` (stereo not drawn), the inhibition was 80.5% (active). `CC(=O)c1cc(C#N)c(SCC(=O)C(C)(C)C)nc1C`: the inhibition was -57.1% (inactive). On to `Nc1ccc(-c2nnc(-c3ccc(-c4ccccc4)cc3)o2)cc1`, for which the inhibition was -55.2% (inactive). With `O=S(=O)(Nc1ccc2nc(-c3ccco3)[nH]c2c1)c1ccccc1`, the inhibition is -53.5% (inactive). Turning to `O=C(CN1C(=O)COc2ccccc21)NCCN1CCc2ccccc2C1`, the inhibition was 1.3% (inactive).

For `Cc1cc(NC(=O)c2cc(-c3cccs3)on2)nn1Cc1ccc(Cl)cc1`, the inhibition was 2.7% (inactive). Consider `COc1ccc(CCN2CNc3c(c(=O)n(C)c(=O)n3C)C2)cc1OC`, for which the inhibition was -1.5% (inactive). Consider `CC1CN(C2CCCCC2)c2nc3c(c(=O)n(C)c(=O)n3C)n2C1` (stereo not drawn), for which the inhibition is -1.7% (inactive). Under `CCOC(=O)N1CCN(C(=O)C2CCN(c3ncnc4c3sc3cccc(F)c34)CC2)CC1` stands 55.2% (active); under `COc1ccc(OC)c(Nc2nc(-c3ccc(O)c(O)c3)cs2)c1`, 85.3% (active). As for `COc1ccc(Nc2cc(C)nc(-n3nc(C)cc3C)n2)cc1`, the inhibition was 53.7% (active). For the compound `COc1ccc2c(c1)CCc1c(C(=O)N3CCCC3)noc1-2`, the inhibition is -55.3% (inactive).

As to `OCCCNC(c1ccccc1)c1ccc(O)cc1` (stereo not drawn), the inhibition was -6.6% (inactive). For `COc1cccc(-c2nc3n(n2)C(c2ccccc2Cl)C(C(N)=O)=C(C)N3)c1` (stereo not drawn) the value was 17.2% (inactive); for `COCc1[nH]nc2c1C(C1C=CCCC1)C(C#N)=C(N)O2` (stereo not drawn), -8% (inactive); for `CCc1nnc(NC(=O)c2cccs2)s1`, -50% (inactive). On to `O=C(NCc1ccccc1)C1C(=O)N(Cc2ccccc2)C(=O)C1C1(O)CCCC1` (stereo not drawn), for which the inhibition was 4.4% (inactive). As to `Cc1ccc(C(=O)Nc2nnc(-c3cccs3)s2)cc1C`, the inhibition was -80.9% (inactive). On to `O=C(COc1ccc(Cl)cc1)Nc1ccccc1CO`, for which the inhibition was -29% (inactive). For `Fc1cc(F)c2nc(N3CCOCC3)sc2c1` the value was -52.6% (inactive). As for `Cn1c(NC(=O)c2ccco2)c(-c2ccccc2Cl)c(=O)c2ccccc21`, the inhibition was -7.6% (inactive).

With `COc1ccc(CCNC(=O)CN2CCC(n3nnc4cc(F)ccc43)CC2)cc1OC`, the inhibition is -4.4% (inactive).

As to `CCNC(=O)CCc1nc(-c2ccc(C(C)(C)C)cc2)no1`, the inhibition is 86.4% (active).

In the case of `CSCC[C@H](NC(=O)NCCc1ccc(F)cc1)C(=O)O`, the inhibition is -3.2% (inactive). On to `Fc1ccc2nc(Nc3nc4c(s3)CCCC4)sc2c1`, for which the inhibition was -90% (inactive). For the compound `CC(C)(C)NC(=O)Cn1nnc(-c2ccccc2Cl)n1`, the inhibition is -50% (inactive). Turning to `CC(Oc1ccc(Cl)cc1)C(=O)Nc1ncccn1` (stereo not drawn), the inhibition is 16% (inactive). Under `C=CCNC(=O)CCCOc1cccc(C)c1` stands -11.2% (inactive); under `CCOc1ccc(-c2nnc(-c3ccco3)o2)cc1`, 48% (active); under `CC12CN(Cc3ccccc3)CC(C)(CN(Cc3ccccc3)C1)C2=NO`, 25.5% (inactive).

Consider `C/C(=C\c1ccco1)C1Nc2cccc3cccc(c23)N1`, for which the inhibition was 1.5% (inactive). With `Cc1ccc(OCC(=O)Nc2ccc(-c3nnc(-c4ccco4)o3)cc2)cc1`, the inhibition is -65.5% (inactive). Turning to `CCCOC(=O)Nc1ccccc1C(N)=O`, the inhibition was -2.2% (inactive). For the compound `CCOC(=O)C1=C(C)NC(C)=C(C(=O)OCC)C1c1ccccn1`, the inhibition is 6.7% (inactive). In the case of `COc1cccc(N(CC(=O)NC2CCCC2)C(=O)Cn2nnc(-c3ccc(C)cc3)n2)c1`, the inhibition is -13.3% (inactive). Under `O=C(Nc1ccc(Cl)cc1)c1ccsn1` stands -73.5% (inactive); under `CCCOc1ccccc1C(=O)NCCCC(=O)O`, -3.2% (inactive). On to `Cc1[nH]c2ccc(S(N)(=O)=O)cc2c1C`, for which the inhibition is -22.2% (inactive).

Regarding `Cn1c(-c2ccco2)nc2cc3ccccc3cc21`, the inhibition is 54.3% (active).

As to `O=C(Nc1ccc(Cl)cn1)c1cnn2cccnc12`, the inhibition is -63.8% (inactive). Turning to `N/C(=N\c1nc2ccccc2o1)NC(=O)C(Cc1ccccc1)N1C(=O)c2ccccc2C1=O` (stereo not drawn), the inhibition was 0.7% (inactive). Turning to `O=C(OCC(=O)c1cccs1)C1=COCCO1`, the inhibition is -24.5% (inactive).

For `O=C(c1cccc(C(=O)N2CCc3ccccc32)n1)N1CCc2ccccc21`, the inhibition was 0.9% (inactive). As to `O=C(c1cccs1)N1CCN(C(=O)N2CCOCC2)CC1`, the inhibition was -0.9% (inactive).
